In assay [1] the target is Cytochrome P450 3A4 (Homo sapiens) (UniProt P08684). The assay is described as follows: qHTS Assay for Inhibitors and Substrates of Cytochrome P450 3A4 (AID 884). Also: series mostly up to about 57 µM; % is scaled to controls: 0 for no effect and ±100 for the full control effect; nearly all actives have a fitted effect of over 50% in size. A digest of the protocol: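 20 nM human CYP3A4 with 25 uM Luciferin-PPXE (at KM) in 200 mM KPO4, preincubated 10 min with compound; NADPH regeneration started a 60 min RT reaction. Luciferin detected by luminescence, normalized to 57 uM ketoconazole as full inhibition.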
In general terms: In qHTS, concentration-response curves come from the screen itself.

A short description of assay [2]: qHTS assay for small molecule agonists of the antioxidant response element (ARE) signaling pathway (AID 651741; active = well fitted activation curve with a large enough effect in the signal ratio; the % refers to the signal ratio; also: potency is read from the fitted curve at half-maximal effect; as to activation: % of control where 0% means no effect). Put shortly:
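CellSensor ARE-bla HepG2 cells (2,000/well) carrying ARE-driven beta-lactamase, exposed 16 h at 37 C. LiveBLAzer B/G FRET substrate added for 2 h at room temperature; fluorescence intensity read.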

Assay [3] is described as follows: qHTS assay for small molecule activators of the nuclear factor-kappa B (NF-kB) signaling pathway (AID 651749; active = well fitted activation curve with a large enough effect in the signal ratio; the % refers to the signal ratio; also: series mostly up to about 77 µM; % of control where 0% means no effect). The note with it: NF-kB-bla ME-180 cells, beta-lactamase FRET ratio, 16 h; stronger effect = higher value. A digest of the protocol:
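NF-kB-bla ME-180 cells carrying a beta-lactamase reporter under an NF-kB response element, 2,000 cells/well, exposed to compound for 16 hr at 37C; FRET-based beta-lactamase fluorescence read-out of pathway activation.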

Assay [4] can be described thus: qHTS assay for small molecule disruptors of the mitochondrial membrane potential - 5 hr assay (AID 651755; calls by dose curve; also: % is scaled to controls: 0 for no effect and ±100 for the full control effect; nearly all actives have a fitted effect of over 40% in size). Put shortly: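 HepG2 cells (2,000/well), attached overnight, exposed to compound 5 hr at 37C, then Mito-MPS dye 30 min. Fluorescence read for monomers (490/535 nm) and aggregates (540/590 nm).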
Assay [5] in a line: qHTS assay to identify small molecules that stimulate interleukin-8 (IL-8) secretion (AID 651758; active = well fitted activation curve with a large enough effect in the signal ratio; the % refers to the signal ratio; also: potency is read from the fitted curve at half-maximal effect; as to activation: 0% is about no effect). A digest of the protocol:
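THP-1 cells (2000/well) exposed to compound 16 h at 37 C; secreted IL-8 then detected by HTRF with cryptate- and XL665-labelled anti-IL-8 antibody pair after 1-3 h at room temperature.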

In assay [6] the target is Mitogen-activated protein kinase 10 (Mus musculus) (UniProt Q61831). The assay is described as follows: JNK3 AlphaScreen Assay (AID 530; active = well fitted curve in either direction with a large enough effect, not every such curve was filed as active;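 also: kinase came from lysate of stimulated human HepG2 cells; signal reports phosphorylation of biotinylated GST-cJun 1-79 at Ser73 with 10 µM ATP; series mostly up to about 57 µM; % is scaled to controls: 0 for no effect and ±100 for the full control effect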). Put shortly: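 Pre-activated (IL-1β/TNFα) JNK3 in HepG2 lysates phosphorylates biotin-GST-cJun(1-79), 10 uM ATP; anti-phospho-cJun(Ser73) AlphaScreen read at room temperature, pH 7.6 Tris buffer. Compounds pre-incubated 15 min as titrations.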
In general terms: Bead proximity is the source of the signal in Alpha formats.

A short description of assay [7]: Cell Viability - LYMP2-001 (AID 921).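 Also: series mostly up to about 92 µM; cells exposed to compound for 24 h at 37 °C; 0% = DMSO only and full inhibition = tetraoctylammonium bromide control wells; nearly all actives have a fitted effect of over 70% in size.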 Put shortly: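 Steps: seed 2500 lymphoblastoid cells/well; 5 hr, 37 C; add compound; 24 hr, 37 C; CellTiter-Glo reagent, 30 min room temperature; read luminescence. Concentration-response modeled by Hill equation for AC50.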
Assay [8] has as its target Glucocorticoid receptor (Homo sapiens) (UniProt P04150). The assay is described as follows: qHTS assay for small molecule antagonists of glucocorticoid receptor signaling (AID 588533; active = well fitted inhibition curve with a large enough effect in the signal ratio, with a control signal flat, not every such curve was filed as active; the % refers to the signal ratio;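 also: cells stimulated with 2 nM dexamethasone as agonist; % is scaled to controls: 0 for no effect and ±100 for the full control effect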). A digest of the protocol: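 Antagonist-mode qHTS: compound titrations added to GRE-bla HeLa cells, then dexamethasone 2 nM final; 18 h, 37 C. CCF4 FRET fluorescence normalized to dexamethasone and DMSO; IC50 from Hill fit.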

The nature of assay [9]: qHTS assay for small molecule antagonists of peroxisome proliferator-activated receptor delta signaling (AID 588535; active = well fitted inhibition curve with a large enough effect in the signal ratio, with a control signal flat, not every such curve was filed as active; the % refers to the signal ratio;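 as to max response: cells co-treated with a PPAR-delta agonist as stimulator during compound exposure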). The settings on record: HEK293T PPARd-UAS-bla, beta-lactamase FRET ratio, 18 h; 460 nm channel. A digest of the protocol: (§1)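 Antagonist-mode beta-lactamase reporter (GeneBLAzer PPAR-delta-UAS-bla) in HEK293T cells, 2% charcoal/dextran FBS, 4000 cells/well. Compound titrations, 18 h at 37 C; CCF4 ratio read, IC50 and efficacy from Hill fits.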

The target in assay [10] is Peroxisome proliferator-activated receptor delta (Homo sapiens) (UniProt Q03181). The assay is described as above. Put shortly: as §1
Assay [11] concerns the target Peroxisome proliferator-activated receptor gamma (Homo sapiens) (UniProt P37231). The assay is described as follows: qHTS assay for small molecule antagonists of peroxisome proliferator-activated receptor gamma signaling (AID 588537; active = well fitted inhibition curve with a large enough effect in the signal ratio, with a control signal flat, not every such curve was filed as active; the % refers to the signal ratio;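 also: reporter cells co-stimulated with 50 nM rosiglitazone agonist during compound treatment; % of control where 0% means no effect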). A digest of the protocol:
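PPARγ-UAS-bla HEK293 cells (3000/well) in 1% charcoal/dextran-stripped FBS are treated with compound, then stimulated with 50 nM rosiglitazone for 16 h at 37 °C. Read-out is CCF4 β-lactamase fluorescence after 2 h at RT. IC50 comes from Hill fits normalised to rosiglitazone and DMSO.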

Assay [12] can be described thus: Cell Viability - LYMP2-013 (AID 970).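 Also: series mostly up to about 92 µM; cells exposed to compound for 24 h at 37 °C; 0% = DMSO only and full inhibition = tetraoctylammonium bromide control; nearly all actives have a fitted effect of over 55% in size.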 Put shortly:
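Human lymphoblastoid LYMP2-013 cells, 2500/well, treated 24 h at 37 C in complete medium; viability as intracellular ATP by CellTiter-Glo luminescence after 30 min. AC50 from Hill fits of qHTS concentration-response.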

A short description of assay [13]: Cell Viability - LYMP2-016 (AID 984).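 Also: cells exposed to compound for 24 hours at 37 °C; % is scaled to controls: 0 for no effect and ±100 for the full control effect; nearly all actives have a fitted effect of over 55% in size.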 A digest of the protocol:
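Cells were seeded at 2500 per well and rested 5 hr before a 24 hr compound exposure at 37 C. Viability was then gauged as cellular ATP by luciferase luminescence, with AC50 values fitted to the Hill equation.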

The target in assay [14] is Peroxisome proliferator-activated receptor alpha (Homo sapiens) (UniProt Q07869). The assay is described as follows: qHTS assay for small molecule agonists of the peroxisome proliferator-activated receptor alpha (PPARalpha) signaling pathway (AID 651778). Also: % of control where 0% means no effect. The settings on record: PathHunter PPARalpha complementation, chemiluminescence, 6 h; max response: stronger effect = higher value. A digest of the protocol: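 Enzyme-fragment complementation assay in which ligand-bound PPARalpha translocates and forms an active enzyme that generates chemiluminescence. Cells were plated overnight, exposed to compound for 6 hr at 37 C, and then given detection reagent for 60 min at room temperature.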

The nature of assay [15]: Cell Viability - BJ (AID 421; calls by dose curve;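 also: potency is read from the fitted curve at half-maximal effect; cells exposed to compound for 40 hours at 37 °C before readout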). The settings on record: BJ fibroblast viability, qHTS. A digest of the protocol:
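Cytotoxicity as drop in intracellular ATP (CellTiter-Glo, 20 min RT) after 40 hr compound exposure of BJ fibroblasts at 37 °C. Titrations scaled between DMSO and 100 uM tamoxifen, Hill-fitted for AC50.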

The nature of assay [16]: Cell Viability - LYMP2-014 (AID 983).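 Also: series mostly up to about 92 µM; cells exposed to compound for 24 h at 37 °C; plate controls were DMSO only for no effect and 92 µM tetraoctylammonium bromide for full effect; nearly all actives have a fitted effect of over 50% in size.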 Put shortly: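 LYMP2-014 human lymphoblastoid cells, 2500/well, treated 24 h at 37 C in complete medium; viability by CellTiter-Glo ATP luminescence after 30 min at room temperature. AC50 from Hill fits of qHTS concentration-response; tetraoctylammonium bromide positive control.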
Assay [17] in a line: qHTS assay for cell viability of HEK293 cells (AID 743288). Also: % is scaled to controls: 0 for no effect and ±100 for the full control effect; nearly all actives have a fitted effect of over 50% in size. The note with it: ATP luminescence (CellTiter-Glo), 18 h; max response: stronger effect = lower value. Put shortly:
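HEK293 parental, 2,000 cells/well; ≥5 h pre-incubation 37 C; pintool compound addition; 18 h, 37 C; CellTiter-Glo 30 min RT; luminescence read.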

Assay [18] has as its target Bile acid receptor (Homo sapiens) (UniProt Q96RI1). The assay is described as follows: qHTS assay for small molecule antagonists of farnesoid X receptor signaling (AID 588526; calls by dose curve; also: % is scaled to controls: 0 for no effect and ±100 for the full control effect). Put shortly: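 Antagonist mode: titrated compounds tested against chenodeoxycholic acid stimulation (normalized to 50 uM CDCA and DMSO) in GeneBLAzer HEK293T cells for 16 h. Beta-lactamase read by CCF4 fluorescence; IC50 from Hill fits.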

Assay [19] concerns the target Thyroid hormone receptor beta (Homo sapiens) (UniProt P10828). The assay is described as follows: qHTS assay for small molecule agonists of thyroid hormone receptor beta signaling (AID 588545; calls by dose curve;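 also: 0% = DMSO only and 100% = 10 nM T3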). A digest of the protocol: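 Stimulation of a TR-driven beta-lactamase reporter was quantified in GripTite HEK 293 cells. Compound series ran for 18 hrs; curves were normalized to T3 and DMSO controls and fitted to yield EC50.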

Several values for one entry are separate records, joined by “and”; a condition that tells them apart may be missing. Equal values may be shown once. Records with an inconclusive call do not appear. Where a structure was tested more than once in an assay, its records may differ in their call. Activity calls are given as the source filed them. Unless noted, calls follow the shape of the dose curve; as a rule, active = well fitted curve in the direction sought with a large enough effect; inconclusive = small, poorly fitted or top-dose-only effect, or another doubt; inactive = no such curve, though single readings can be large; an effect the other way counts as inactive or inconclusive. Bounds are passed on as bounds.

12 compounds from PubChem BioAssay (NCATS) can be followed below.

Peroxisome proliferator-activated receptor gamma (Homo sapiens), sequence (P37231 whole entry, looked up): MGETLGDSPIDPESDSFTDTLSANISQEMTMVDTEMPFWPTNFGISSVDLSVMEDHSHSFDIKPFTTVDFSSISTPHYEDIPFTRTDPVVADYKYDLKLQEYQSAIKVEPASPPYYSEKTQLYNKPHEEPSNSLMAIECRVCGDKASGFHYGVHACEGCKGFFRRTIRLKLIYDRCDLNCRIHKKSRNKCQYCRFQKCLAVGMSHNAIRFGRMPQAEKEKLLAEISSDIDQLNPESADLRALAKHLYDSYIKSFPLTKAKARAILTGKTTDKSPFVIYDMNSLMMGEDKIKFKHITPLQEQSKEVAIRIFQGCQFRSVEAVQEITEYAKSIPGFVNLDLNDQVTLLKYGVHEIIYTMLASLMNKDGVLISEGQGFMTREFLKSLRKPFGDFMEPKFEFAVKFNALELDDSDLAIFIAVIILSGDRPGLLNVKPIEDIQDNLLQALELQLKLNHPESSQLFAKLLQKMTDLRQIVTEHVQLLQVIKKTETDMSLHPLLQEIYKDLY
Peroxisome proliferator-activated receptor alpha (Homo sapiens), sequence (Q07869 whole entry, looked up, the tested form may be a part): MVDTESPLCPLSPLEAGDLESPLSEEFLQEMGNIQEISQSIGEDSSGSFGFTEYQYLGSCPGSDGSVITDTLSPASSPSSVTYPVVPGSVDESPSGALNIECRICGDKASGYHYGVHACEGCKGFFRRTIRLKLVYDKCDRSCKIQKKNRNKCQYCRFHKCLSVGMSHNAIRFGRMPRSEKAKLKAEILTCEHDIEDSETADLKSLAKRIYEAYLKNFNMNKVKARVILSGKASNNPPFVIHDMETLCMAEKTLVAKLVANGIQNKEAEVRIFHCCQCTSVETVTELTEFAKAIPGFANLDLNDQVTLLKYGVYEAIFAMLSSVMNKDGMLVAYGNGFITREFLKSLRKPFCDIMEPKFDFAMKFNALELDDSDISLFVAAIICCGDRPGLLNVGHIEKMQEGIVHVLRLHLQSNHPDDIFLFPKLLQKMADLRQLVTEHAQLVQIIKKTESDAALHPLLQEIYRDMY
Glucocorticoid receptor (Homo sapiens), sequence (P04150 whole entry, looked up): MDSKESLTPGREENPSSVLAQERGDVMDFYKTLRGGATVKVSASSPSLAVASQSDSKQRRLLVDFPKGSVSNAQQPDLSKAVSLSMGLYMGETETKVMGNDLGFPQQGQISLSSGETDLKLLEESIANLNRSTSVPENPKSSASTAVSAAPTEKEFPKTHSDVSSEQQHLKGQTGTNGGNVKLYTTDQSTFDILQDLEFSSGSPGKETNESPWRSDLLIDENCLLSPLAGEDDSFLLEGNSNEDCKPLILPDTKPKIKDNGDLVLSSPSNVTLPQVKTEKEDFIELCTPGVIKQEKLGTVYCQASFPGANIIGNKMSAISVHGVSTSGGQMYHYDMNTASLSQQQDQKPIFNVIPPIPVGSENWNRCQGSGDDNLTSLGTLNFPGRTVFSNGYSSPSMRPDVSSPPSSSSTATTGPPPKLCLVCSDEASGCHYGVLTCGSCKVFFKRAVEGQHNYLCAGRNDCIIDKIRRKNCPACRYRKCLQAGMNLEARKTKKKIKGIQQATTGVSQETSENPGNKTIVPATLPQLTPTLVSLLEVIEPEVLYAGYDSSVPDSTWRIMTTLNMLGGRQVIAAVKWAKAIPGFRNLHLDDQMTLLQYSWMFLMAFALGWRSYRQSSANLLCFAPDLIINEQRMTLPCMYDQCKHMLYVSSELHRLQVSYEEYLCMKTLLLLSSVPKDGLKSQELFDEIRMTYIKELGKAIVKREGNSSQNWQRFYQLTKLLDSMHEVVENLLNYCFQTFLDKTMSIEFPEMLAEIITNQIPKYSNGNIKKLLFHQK
Cytochrome P450 3A4 (Homo sapiens), sequence (P08684 whole entry, looked up): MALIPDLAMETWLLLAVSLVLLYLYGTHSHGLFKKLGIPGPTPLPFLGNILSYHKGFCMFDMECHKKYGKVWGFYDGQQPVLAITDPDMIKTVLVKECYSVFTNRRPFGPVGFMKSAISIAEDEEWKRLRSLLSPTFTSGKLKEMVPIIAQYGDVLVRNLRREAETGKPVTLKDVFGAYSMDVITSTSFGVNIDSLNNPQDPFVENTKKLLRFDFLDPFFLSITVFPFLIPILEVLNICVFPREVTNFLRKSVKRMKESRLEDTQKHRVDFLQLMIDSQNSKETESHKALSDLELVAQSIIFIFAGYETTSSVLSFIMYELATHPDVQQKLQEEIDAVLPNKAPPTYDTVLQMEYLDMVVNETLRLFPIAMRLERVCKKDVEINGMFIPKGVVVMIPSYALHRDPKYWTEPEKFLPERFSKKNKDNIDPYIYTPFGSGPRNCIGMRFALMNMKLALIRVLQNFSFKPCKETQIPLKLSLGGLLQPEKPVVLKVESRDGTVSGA
Thyroid hormone receptor beta (Homo sapiens), sequence (P10828 whole entry, looked up): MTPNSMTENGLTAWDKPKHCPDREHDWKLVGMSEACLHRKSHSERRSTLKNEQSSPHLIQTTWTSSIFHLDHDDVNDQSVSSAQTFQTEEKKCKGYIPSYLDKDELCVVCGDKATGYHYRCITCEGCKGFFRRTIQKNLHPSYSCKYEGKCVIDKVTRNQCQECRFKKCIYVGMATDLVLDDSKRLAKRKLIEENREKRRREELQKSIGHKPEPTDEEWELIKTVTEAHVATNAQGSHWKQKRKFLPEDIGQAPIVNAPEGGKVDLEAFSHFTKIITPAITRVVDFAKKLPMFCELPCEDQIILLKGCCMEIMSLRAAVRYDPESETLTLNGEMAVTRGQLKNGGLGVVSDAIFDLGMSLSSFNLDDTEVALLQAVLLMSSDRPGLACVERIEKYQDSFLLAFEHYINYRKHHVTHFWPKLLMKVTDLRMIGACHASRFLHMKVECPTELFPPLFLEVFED
Peroxisome proliferator-activated receptor delta (Homo sapiens), sequence (Q03181 whole entry, looked up): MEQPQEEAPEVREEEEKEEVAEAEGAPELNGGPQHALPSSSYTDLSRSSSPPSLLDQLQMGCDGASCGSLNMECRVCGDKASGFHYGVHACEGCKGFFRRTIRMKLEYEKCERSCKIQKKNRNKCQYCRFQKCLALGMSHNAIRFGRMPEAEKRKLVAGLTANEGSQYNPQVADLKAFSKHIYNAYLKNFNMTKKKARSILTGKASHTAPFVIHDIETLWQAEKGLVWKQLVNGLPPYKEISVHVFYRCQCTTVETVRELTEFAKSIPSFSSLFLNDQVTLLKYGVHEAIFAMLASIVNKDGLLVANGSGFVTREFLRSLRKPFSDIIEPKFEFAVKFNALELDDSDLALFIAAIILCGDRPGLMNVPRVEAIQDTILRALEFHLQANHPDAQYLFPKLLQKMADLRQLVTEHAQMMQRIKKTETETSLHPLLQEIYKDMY
Bile acid receptor (Homo sapiens), sequence (Q96RI1 whole entry, looked up): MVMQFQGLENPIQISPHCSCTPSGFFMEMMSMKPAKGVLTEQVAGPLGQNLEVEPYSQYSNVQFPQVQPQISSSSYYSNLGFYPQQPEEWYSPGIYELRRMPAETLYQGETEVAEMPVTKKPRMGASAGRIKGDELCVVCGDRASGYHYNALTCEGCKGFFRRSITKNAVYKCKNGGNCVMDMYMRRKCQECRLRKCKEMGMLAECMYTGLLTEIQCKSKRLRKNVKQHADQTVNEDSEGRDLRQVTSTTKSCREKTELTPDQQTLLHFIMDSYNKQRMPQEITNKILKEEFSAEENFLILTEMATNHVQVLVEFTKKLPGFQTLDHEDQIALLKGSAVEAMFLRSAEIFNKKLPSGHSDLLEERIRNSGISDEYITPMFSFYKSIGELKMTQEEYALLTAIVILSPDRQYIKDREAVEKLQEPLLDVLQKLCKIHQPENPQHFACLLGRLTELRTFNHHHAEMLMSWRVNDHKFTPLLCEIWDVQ

As for `S=C1NC=NC2N=CNC12` (configuration not stated), the Potency result in assay [1] and in assay [4] was “inactive” in each case. In addition, the Potency is 23.7 µM (active) in assay [2] and 42.2 µM (active) in assay [5]. Moreover, the activation in assay [3] was 1.89% (inactive).

As to `CCCCC(CC)CN` (configuration not stated), the Potency entry in [6], in [1], in assay [7], in [8], in [10] and in assay [2] was “inactive” throughout. Also, in assay [9], the max response was -11.9% and 2.89%. Also, in assay [11], the result was inactive. The activation in assay [3] was -0.627% (inactive) and -0.116% (inactive). Also, the Potency in assay [5] was 75 µM (active) and inactive.

With `COCC(=O)O`, the Potency result in assay [12], in assay [13], in [8], in assay [10], in assay [2] and in assay [4] was “inactive” in each case. In addition, the max response in [9] is 5.18% and 13.7%; in assay [14], -0.223% (inactive) and -0.993% (inactive). Also, the call in [11] was inactive. For the same compound, in assay [3], the activation was 0.0746% (inactive) and -0.444% (inactive).

Regarding `OCCNCCO`, the Potency in assay [15] is > 92 µM (inactive). The Potency result in [6], in assay [1], in [16], in assay [13], in assay [8] and in [10] was “inactive” in each case. Besides, the max response in [9] was 0.125% and 53.2%; in [17], 2.85% (inactive) and -11.3% (inactive).

Take `Cc1ccc([N+](=O)[O-])cc1N`: the Potency result in assay [6], in assay [12], in assay [16], in assay [10] and in [4] was “inactive” throughout. Further, the compound was called inactive in assay [18] and in assay [11]. In addition, the max response was 18.4% and -6.91% in assay [9]; -4.31% (inactive) and -1.18% (inactive) in assay [14].

As for `CCC(C)c1ccccc1O` (configuration not stated), the Potency result in [6], in assay [8] and in [10] was “inactive” in each case. Also, the max response in assay [9] is -8.1% and -17.6%; in assay [14] it was 4.33% (inactive) and -1.41% (inactive) and -1.75% (inactive). The outcome in assay [11] was inactive. The activation in [3] was 0.327% (inactive) and -0.174% (inactive) and -0.563% (inactive).

As to `O=NO`, the Potency in assay [15] is > 92 µM (inactive). For the same compound, the Potency entry in assay [6], in assay [1], in assay [10], in [4] and in [5] was “inactive” throughout. The max response in assay [9] is 3.13% and -3.55%; in [17] it was 0.172% (inactive) and -0.275% (inactive). The call in assay [11] and in assay [19] was inactive. In addition, in assay [3], the activation was -0.475% (inactive) and 1.4% (inactive).

On to `CC(=O)OC/C=C(\C)CCC=C(C)C`, for which the Potency entry in assay [12], in assay [8] and in assay [10] was “inactive” in each case. Besides, the max response in assay [9] is -10.2% and 0.451%; in assay [17] it was -10.3% (inactive) and 5.2% (inactive). Besides, the call in assay [11] was inactive.

With `CCO[Si](CCCN)(OCC)OCC`, the Potency entry in assay [6], in assay [1], in assay [7], in [16], in [13] and in assay [8] was “inactive” each time. The Potency result in assay [10] and in assay [2] was “inactive” each time. Besides, the compound was classed as inactive in [18] and in assay [11]. In addition, the max response in assay [9] was 6.45% and -7.95%; in assay [14], -1.45% (inactive) and -1.48% (inactive); in assay [17], -4.38% (inactive) and -9.06% (inactive). In addition, the activation in [3] was -0.737% (inactive) and -1.24% (inactive).

For the compound `Cc1ccccc1C`, the Potency in [15] is > 92 µM (inactive). For the same compound, the Potency entry in assay [8], in [10], in [2] and in [4] was “inactive” throughout. Also, in [9], the max response is -3.07% and -4.26%. Besides, the activation in [3] is -0.0827% (inactive) and -0.301% (inactive).

On to `Nc1ccc(Cl)cc1Cl`, for which the Potency entry in assay [6], in assay [7], in [12], in assay [16], in assay [8] and in assay [10] was “inactive” throughout. For the same compound, the compound was called inactive in assay [18], in [11] and in [19]. The max response in assay [9] was 65.7% and 18%; in assay [14] it was 3.51% (inactive) and 0.0732% (inactive); in assay [17], 1.15% (inactive) and -5.99% (inactive). Moreover, the activation in assay [3] was 0.288% (inactive) and 1.41% (inactive).

For `COC(=O)c1ccc(C)cc1`, the Potency in assay [15] is > 92 µM (inactive). Further, the Potency result in [1], in [13], in assay [8], in assay [10], in assay [2] and in [4] was “inactive” in each case. Further, the call in assay [18] was inactive. Besides, the max response is -3.36% and -19.7% in [9]; 0.456% (inactive) and 0.65% (inactive) in assay [14]; 4.41% (inactive) and -4.05% (inactive) in assay [17].
